The values below come from PubChem BioAssay (NCATS).

Some of the results follow. Records with an inconclusive call do not appear. Unmarked numbers belong to inactive results. Activity calls are given as the source filed them. The call rests on the fitted dose curve; in most records, active means well fitted cell-killing curve with a large enough effect; inconclusive means small, poorly fitted or top-dose-only effect, or effect the other way; inactive means flat fitted curve, though single readings scatter.
On the % scale 0 is the no-effect control and ±100 the full control effect; potency means the concentration at half of the fitted maximal effect.

A short description of the assay: Cell viability qHTS assay in S16 Pmp22-F2sN cells - Confirmatory screen (AID 1508641). Particulars: S16 Schwann cells viability, CellTiter-Glo ATP luminescence, 24 h; series mostly up to 57.5 µM; activity change, negative = viability loss: at the top concentration. The text has this:
Assay Provider: Jim Inglese Ph.D. National Center for Advancing Translational Science, National Institutes of Health, Rockville, MD CMT is a heterogeneous group of neurological disorders that affect approximately 1 in 2,500 people. In particular, the most common form of CMT, CMT1A is genetically linked to the duplication of the PMP22 gene which leads to Schwann cell overexpression, thus manifesting itself as a typical case of dose-sensitive diseases. To identify small molecule compounds that can mediate the expression of PMP22 we developed a phenotypic assay screening strategy by utilizing genome editing techniques to construct Schwann cell lines containing novel reporter technology to monitor the transcriptional or translational regulation of PMP22. For high sensitivity we use a bioluminescent reporter system embedded in the 3' UTR of the PMP22 gene (S16(c9) Pmp22-F2sN) to identify compounds that inhibit gene expression. […] We can further discriminate the effect of all transcriptionally active molecules on PMP22 translation or stability with an assay that incorporates a short NLuc peptide (HiBiT) at the C-terminus of expressed PMP22 (S16(f8) PMP22-HiBiT) allowing alpha complementation and luminescence detection of membrane-associated PMP22 protein. These assays were screened against the NCATS Sytravon Library Collection. Miniaturization of these assays to 1536-well plate format for quantitative high throughput screening (qHTS) yielded rich data sets immediately from the qHTS assay (S16(c9) Pmp22-F2sN), when compared with data from a cell viability assay (Cell TiterGlo) to identify compounds that decreased the output signals through cellular toxicity to streamline the selection process of actives for subsequent characterization using the HiBiT assay (S16(f8) PMP22-HiBiT).
Cell viability assay in S16 Pmp22-F2sN cells PROTOCOL TABLE (format as described by Inglese J, Shamu CE and Guy RK. 2007) SEQUENCE No. (e.g., 1, 2, 3, etc.); PARAMETER (e.g., Cells, Incubation, Reagent, etc.); VALUE and DESCRIPTION. 1. Cells. Add 500-1,000 cells in 4 uL in growth media (DMEM High Glucose, No Phenol Red media + 10% heat-inactivated FBS + 1% Pen/Strep supplemented media) per well into Greiner 1536-well white/solid bottom high base, TC-treated plates. 2. Compounds. Library compounds and controls added at 23nL per well, transferred by Pin Tool. 3. Incubation. Incubate plates at 37C, 5% CO2, 95% RH for 24 h. 4. Reagent. Add 3uL CellTiter-Glo per well of Greiner 1536-well plates. 5. Incubation. Incubate plates at room temperature for 15 min., protect from light. 6. Detector. FLuc luminescence measured using CCD-based camera (Viewlux). NOTES (numbers refer to Sequence numbers above; values are from representative experiments) 6. Luminescence Read: Clear filter; Exposure = 1 sec, Gain = High, Speed = Slow, Binning = 2X REFERENCES: 1. Inglese J, Shamu CE and Guy RK, Reporting data from high throughput screening of small molecule libraries, Nature Chemical Biology, 2007, 3(8): 438-441. doi.org/10.1038/nchembio0807-438 2. Yasgar A, Shinn P, Jadhav A, Auld DS, Michael S, Zheng W, Austin CP, Inglese J and Simeonov A, Compound Management for Quantitative High-Throughput Screening. J. Assoc. Lab. Auto., 2008, 13: 79-89. doi: 10.1016/j.jala.2007.12.004
For `COc1cccc(NC(=O)CSC2=Nc3ccccc3C3=NC(CC(=O)NC4CCCCC4)C(=O)N23)c1` (stereo not drawn), the “activity change, negative = viability loss” value is -8.7%. Take `CCCn1c(=N)c(C(=O)NCc2ccccc2)cc2c(=O)n3cccc(C)c3nc21`: the “activity change, negative = viability loss” value is -5.14%. Take `O=S(=O)(c1ccc(Cl)cc1)c1nnn2c1nc(NC1CCCC1)c1sccc12`: the “activity change, negative = viability loss” value was 0.836%.

As for `Cc1ccc(Cn2c(C)c3cnn(CC(=O)NCc4ccccc4)c(=O)c3c2C)cc1`, the “activity change, negative = viability loss” value was 5.5%. On to `COc1cccc(NC(=O)N(Cc2cn(C)c3ccccc23)C2CCCCCC2)c1`, for which the “activity change, negative = viability loss” value was 2.35%.

Regarding `COc1ccc(C2Sc3ccccc3NC3=C2C(=O)c2ccccc23)c(OC)c1OC` (stereo not drawn), the “activity change, negative = viability loss” value was -4.14%. Still for that read-out and setting: then `CCOC(=O)c1ccc(N2C(=O)c3n[nH]c(C)c3C2c2ccc(O)c(OC)c2)cc1` (stereo not drawn), with 8.57%. On to `CC(=O)N1CCCc2cc(S(=O)(=O)N3CCCC(C(=O)N4CCN(c5cccc(Cl)c5)CC4)C3)ccc21` (stereo not drawn), for which the Potency is 27.3 µM (active). The same measure, in the same setting: the result for `CCOC(=O)c1c(C)[nH]c(CCC(=O)NCCCN2CCN(c3cc(C)ccc3C)CC2)c1C` reads 30.6 µM (active). `CCC1=Nc2cc(C(=O)NCCCOC(C)C)ccc2Sc2ccc(C)cc21`: the “activity change, negative = viability loss” value is 12.9%. Same read-out and setting: the result for `CCc1ccc(NC(=O)CN2CCSc3ccc(S(=O)(=O)N4CCCC4)cc32)cc1` reads -8.45%; that for `O=C(c1ccc(C(F)(F)F)cc1)N1CCC(c2nc(-c3ccc(S(=O)(=O)N4CCCC4)cc3)no2)CC1`, -11.1%. The same measure, in the same setting: the result for `CCOC(=O)C1CCN(C(=O)CSc2c3c(nc4ccc(Cl)cc24)CCCC3)CC1` reads 2.06%; that for `Cc1sc(C2C(C#N)=C(N)N(c3cccc(Cl)c3)C3=C2C(=O)CCC3)cc1CN1CCOCC1` (stereo not drawn), -21.2%. Consider `COc1ccccc1Nc1c2c(nc3ccc(NC(=O)/C=C/c4cc(OC)c(OC)c(OC)c4)cc13)CCCC2`, for which the Potency was 17.2 µM (active). `COc1ccc(-c2onc(C)c2C)cc1S(=O)(=O)NCC1CCN(Cc2cccc(F)c2)CC1`: the “activity change, negative = viability loss” value was -28.1%. The same measure, in the same setting: the result for `CCC1CCCCN1CCCNC(=O)c1cc2c(Cl)nc3ccccc3c2s1` (stereo not drawn) reads -4.86%; that for `Cc1ccc(CCNC(=O)C2CCN(c3nnc(-n4cccc4CNc4ccc(C)cc4)s3)CC2)cc1`, -3.6%; that for `CC(C)(C)c1ccc(C(=O)NCC(c2ccco2)S(=O)(=O)c2ccc(F)cc2)cc1` (stereo not drawn), -5.87%. Still for that read-out and setting: the result for `Cc1ccc(C)n1-c1nnc(N2CCC(C(=O)NCc3ccccc3Cl)CC2)s1` reads -17%. Regarding `Cc1ccc(NC(=O)c2nc(S(=O)(=O)Cc3cccc(C)c3)ncc2Cl)cc1`, the Potency was 30.6 µM (active). Same read-out and setting: the result for `CCCS(=O)(=O)c1ncc(Cl)c(C(=O)Nc2scc(-c3ccccc3)c2C(=O)OCC)n1` reads 27.3 µM (active). Take `Cc1ccc(OCCSc2nc3ccc(NC(=O)COc4ccc(C)cc4)cc3s2)cc1`: the “activity change, negative = viability loss” value is 1.55%.

`Cc1cccc(Nc2cc(C)nc(-n3nc(C)cc3C)n2)c1`: the “activity change, negative = viability loss” value was -29.4%. Still for that read-out and setting: the result for `Cc1cc(F)ccc1NS(=O)(=O)c1ccc(-n2cccn2)cc1` reads -2.74%; that for `Cc1ccccc1CNC(=O)CSc1nnc(C)c2c(C)n(-c3ccccc3)nc12`, 2.28%; that for `COc1ccc(CCNC(=O)c2cc(=O)c3c(C)cc(C)cc3o2)cc1OC`, -7.68%. Still for that read-out and setting: the result for `Cc1nnc(SCC(=O)NCc2ccccc2Cl)c2nn(-c3ccccc3)c(C)c12` reads 9.7%; that for `CCOCCCNC(=O)c1c(NC(=O)c2nc(SC)ncc2Cl)sc2c1CCCC2`, -11.1%; that for `Cc1cc(OCC(=O)NCC2(N(C)C)CCCCC2)cc(C)c1Cl`, -10.4%.

As for `O=C(NCCCN1CCN(c2cccc(Cl)c2)CC1)c1nnc(Cc2ccc(F)cc2Cl)o1`, the “activity change, negative = viability loss” value was -16.8%.

For the compound `CCOc1ccc(NC(=O)c2c(NC(=O)Cc3ccccc3)sc3c2CCC(C)C3)cc1` (stereo not drawn), the “activity change, negative = viability loss” value is -9.38%. The same measure, in the same setting: the result for `O=C(c1ccc2c(c1)N(Cc1ccc(F)cc1)C(=O)c1ccccc1S2(=O)=O)N1CCN(c2ccccn2)CC1` reads 8.53%.
